Each target was assayed with ClCC(=O)N1CCc2nocc2C1 (assay: log2 ratio of Biotin-Ahx-Ub-VS probe labelling (compound/DMSO); higher = less target engagement, active = hit call of the paper (q ≤ 0.05, log2 ratio ≤ -1)). Settings: compound concentration: 200uM; treatment time: 3 h.
Procedure, shortened: (§1)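 DUBs in HEK293T lysate were labelled with Biotin-Ahx-Ub-VS (0.5 µM final, 1 h) after a 3 h treatment with compound at 50 or 200 µM or with DMSO, done in triplicate on 495 µg of lysate per sample. NeutrAvidin-enriched proteins were digested with LysC and trypsin and run by diaPASEF LC-MS/MS. Median-normalised label-free quantities gave average base-two log ratios of compound to DMSO by unpaired t-test, restricted to proteins with at least 2 unique peptides.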

Chain of UniProt Q92560 (Q92560 whole entry): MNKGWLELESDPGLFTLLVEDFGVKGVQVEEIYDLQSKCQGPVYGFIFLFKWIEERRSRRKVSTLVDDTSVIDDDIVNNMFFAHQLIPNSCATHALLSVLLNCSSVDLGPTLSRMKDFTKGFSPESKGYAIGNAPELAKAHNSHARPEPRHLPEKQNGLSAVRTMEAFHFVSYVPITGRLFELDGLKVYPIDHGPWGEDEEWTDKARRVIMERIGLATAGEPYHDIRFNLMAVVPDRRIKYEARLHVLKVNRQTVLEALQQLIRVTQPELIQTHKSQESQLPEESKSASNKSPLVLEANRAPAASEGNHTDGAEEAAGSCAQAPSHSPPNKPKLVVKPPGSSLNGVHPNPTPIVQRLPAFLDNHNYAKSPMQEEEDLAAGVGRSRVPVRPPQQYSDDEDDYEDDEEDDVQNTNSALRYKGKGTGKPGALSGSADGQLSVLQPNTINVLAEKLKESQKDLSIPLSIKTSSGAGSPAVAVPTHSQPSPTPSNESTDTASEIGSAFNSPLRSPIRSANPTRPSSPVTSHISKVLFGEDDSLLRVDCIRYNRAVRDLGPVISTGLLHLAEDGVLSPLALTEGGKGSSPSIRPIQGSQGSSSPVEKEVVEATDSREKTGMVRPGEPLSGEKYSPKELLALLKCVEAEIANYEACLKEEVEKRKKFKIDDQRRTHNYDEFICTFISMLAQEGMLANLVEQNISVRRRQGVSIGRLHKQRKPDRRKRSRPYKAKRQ
Chain of UniProt Q5VVQ6 (Q5VVQ6 whole entry): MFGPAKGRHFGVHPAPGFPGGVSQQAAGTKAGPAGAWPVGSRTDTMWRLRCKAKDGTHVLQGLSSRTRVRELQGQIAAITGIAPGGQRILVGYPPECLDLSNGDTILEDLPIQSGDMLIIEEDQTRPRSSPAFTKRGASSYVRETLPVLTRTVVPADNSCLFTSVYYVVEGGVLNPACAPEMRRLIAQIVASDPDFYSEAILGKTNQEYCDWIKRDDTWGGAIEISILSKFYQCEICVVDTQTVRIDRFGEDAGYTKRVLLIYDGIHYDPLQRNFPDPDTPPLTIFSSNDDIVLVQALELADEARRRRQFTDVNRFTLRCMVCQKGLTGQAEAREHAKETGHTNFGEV
Chain of UniProt Q96FW1 (Q96FW1 whole entry): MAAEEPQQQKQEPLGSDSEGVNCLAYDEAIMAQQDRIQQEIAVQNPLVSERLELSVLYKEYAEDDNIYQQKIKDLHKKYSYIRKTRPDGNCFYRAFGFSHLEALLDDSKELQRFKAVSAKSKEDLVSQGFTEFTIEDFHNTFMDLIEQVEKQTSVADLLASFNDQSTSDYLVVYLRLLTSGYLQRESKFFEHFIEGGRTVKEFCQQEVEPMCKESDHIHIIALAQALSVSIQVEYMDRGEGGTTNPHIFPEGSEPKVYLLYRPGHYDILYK
Chain of UniProt Q9UPT9 (Q9UPT9 whole entry): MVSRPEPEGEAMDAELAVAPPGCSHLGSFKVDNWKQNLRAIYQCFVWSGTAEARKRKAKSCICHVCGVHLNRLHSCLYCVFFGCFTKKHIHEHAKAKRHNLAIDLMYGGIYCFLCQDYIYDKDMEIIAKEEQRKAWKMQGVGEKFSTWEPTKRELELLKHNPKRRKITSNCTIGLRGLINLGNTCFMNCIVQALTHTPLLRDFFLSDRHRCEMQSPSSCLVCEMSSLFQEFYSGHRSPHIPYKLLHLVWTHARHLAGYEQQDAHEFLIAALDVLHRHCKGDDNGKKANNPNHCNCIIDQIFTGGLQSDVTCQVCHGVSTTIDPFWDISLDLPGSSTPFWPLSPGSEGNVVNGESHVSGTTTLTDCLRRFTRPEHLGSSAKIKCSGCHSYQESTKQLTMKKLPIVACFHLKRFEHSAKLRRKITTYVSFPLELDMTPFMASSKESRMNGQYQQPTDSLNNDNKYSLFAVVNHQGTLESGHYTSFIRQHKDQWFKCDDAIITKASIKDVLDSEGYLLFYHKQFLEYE
Chain of UniProt Q93008 (Q93008 whole entry): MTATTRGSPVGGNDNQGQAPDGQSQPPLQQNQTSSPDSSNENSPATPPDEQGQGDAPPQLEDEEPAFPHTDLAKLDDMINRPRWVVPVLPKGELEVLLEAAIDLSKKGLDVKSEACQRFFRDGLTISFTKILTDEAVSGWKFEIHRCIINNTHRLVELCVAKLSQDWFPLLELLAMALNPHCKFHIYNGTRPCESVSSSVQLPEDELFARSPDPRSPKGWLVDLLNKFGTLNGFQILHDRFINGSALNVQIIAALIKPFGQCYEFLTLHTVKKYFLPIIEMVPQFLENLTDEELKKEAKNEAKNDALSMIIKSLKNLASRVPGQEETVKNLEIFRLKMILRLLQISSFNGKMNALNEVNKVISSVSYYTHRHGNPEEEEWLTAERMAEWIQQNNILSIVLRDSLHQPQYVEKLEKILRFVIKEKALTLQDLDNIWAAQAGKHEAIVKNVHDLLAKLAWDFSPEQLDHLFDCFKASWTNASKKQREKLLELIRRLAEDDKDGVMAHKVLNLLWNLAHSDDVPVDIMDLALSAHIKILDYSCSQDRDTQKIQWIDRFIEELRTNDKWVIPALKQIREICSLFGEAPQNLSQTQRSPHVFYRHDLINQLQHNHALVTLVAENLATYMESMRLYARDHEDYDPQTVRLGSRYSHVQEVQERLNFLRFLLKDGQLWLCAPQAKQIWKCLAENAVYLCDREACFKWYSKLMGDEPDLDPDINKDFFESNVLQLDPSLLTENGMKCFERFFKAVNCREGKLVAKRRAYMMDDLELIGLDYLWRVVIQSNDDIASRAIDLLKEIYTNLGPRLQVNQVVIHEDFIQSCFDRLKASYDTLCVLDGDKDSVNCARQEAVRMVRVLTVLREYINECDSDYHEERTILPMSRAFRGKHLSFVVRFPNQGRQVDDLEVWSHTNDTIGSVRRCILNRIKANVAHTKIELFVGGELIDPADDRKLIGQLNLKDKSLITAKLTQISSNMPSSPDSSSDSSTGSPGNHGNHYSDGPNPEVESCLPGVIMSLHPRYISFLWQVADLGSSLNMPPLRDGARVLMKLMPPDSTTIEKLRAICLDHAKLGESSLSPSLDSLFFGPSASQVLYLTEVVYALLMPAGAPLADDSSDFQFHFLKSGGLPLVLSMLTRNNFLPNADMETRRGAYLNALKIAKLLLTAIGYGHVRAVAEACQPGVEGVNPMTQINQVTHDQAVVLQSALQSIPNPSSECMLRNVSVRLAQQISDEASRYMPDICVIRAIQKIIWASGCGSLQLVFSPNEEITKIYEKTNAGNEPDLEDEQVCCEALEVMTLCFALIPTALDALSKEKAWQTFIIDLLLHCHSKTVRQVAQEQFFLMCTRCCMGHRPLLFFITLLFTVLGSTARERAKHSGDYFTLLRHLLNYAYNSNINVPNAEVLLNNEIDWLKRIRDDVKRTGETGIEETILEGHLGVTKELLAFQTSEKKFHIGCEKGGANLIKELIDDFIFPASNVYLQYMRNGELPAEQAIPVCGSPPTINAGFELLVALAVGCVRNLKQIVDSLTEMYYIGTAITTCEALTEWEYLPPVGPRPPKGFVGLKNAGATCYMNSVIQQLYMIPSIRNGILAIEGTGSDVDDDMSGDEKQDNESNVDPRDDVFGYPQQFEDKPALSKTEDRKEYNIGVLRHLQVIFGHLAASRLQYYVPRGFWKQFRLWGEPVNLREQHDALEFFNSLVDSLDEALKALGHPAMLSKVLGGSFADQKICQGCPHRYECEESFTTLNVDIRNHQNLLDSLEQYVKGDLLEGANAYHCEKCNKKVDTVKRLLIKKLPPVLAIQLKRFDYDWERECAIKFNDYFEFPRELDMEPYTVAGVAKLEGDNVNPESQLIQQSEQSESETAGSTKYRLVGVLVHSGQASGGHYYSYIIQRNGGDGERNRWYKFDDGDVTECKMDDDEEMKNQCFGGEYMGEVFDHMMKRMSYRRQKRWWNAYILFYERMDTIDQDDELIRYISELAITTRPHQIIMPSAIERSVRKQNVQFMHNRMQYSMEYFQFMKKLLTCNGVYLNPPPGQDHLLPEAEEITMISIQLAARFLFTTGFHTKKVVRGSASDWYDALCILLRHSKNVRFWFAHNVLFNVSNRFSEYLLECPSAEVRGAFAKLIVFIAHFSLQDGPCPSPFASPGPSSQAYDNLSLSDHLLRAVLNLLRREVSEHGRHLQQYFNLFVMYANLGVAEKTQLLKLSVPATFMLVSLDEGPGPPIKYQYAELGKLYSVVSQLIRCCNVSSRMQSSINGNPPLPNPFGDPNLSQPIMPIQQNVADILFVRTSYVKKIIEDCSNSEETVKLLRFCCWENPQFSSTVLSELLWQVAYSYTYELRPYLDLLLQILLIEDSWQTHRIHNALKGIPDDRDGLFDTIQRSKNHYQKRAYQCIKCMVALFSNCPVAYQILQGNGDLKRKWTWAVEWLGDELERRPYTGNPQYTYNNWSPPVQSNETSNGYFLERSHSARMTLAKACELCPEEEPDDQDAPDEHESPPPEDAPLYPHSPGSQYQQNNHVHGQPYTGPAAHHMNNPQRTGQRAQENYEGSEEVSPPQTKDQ
Chain of UniProt Q92905 (Q92905 whole entry, looked up): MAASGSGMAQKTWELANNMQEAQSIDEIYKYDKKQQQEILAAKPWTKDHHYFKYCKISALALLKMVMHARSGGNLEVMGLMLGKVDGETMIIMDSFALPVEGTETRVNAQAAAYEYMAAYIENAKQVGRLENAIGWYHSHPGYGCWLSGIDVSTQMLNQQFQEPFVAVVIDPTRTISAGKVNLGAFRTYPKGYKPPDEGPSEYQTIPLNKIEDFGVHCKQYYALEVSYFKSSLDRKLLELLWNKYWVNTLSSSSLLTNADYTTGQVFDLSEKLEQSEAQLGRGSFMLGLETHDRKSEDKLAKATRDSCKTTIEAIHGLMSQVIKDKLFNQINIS
Chain of UniProt Q8N6M0 (Q8N6M0 whole entry): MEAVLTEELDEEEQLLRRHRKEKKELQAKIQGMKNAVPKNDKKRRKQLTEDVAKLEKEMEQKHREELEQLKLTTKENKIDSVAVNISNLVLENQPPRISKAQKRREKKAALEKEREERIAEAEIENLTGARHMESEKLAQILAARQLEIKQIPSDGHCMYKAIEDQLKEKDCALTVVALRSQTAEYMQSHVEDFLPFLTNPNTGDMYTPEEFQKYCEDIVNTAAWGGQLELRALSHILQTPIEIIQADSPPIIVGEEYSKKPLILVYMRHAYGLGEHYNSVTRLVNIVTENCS

Target | log2 ratio of Biotin-Ahx-Ub-VS probe labelling
USP54 (UniProt Q70EL1) | -1.77 (active)
UniProt Q5T2D3 | -0.329 (inactive)
USP28 (UniProt Q96RU2) | -0.624 (inactive)
UniProt Q70EL2 | -0.311 (inactive)
USP22 (UniProt Q9UPT9) | -0.233 (inactive)
OTUD6B (UniProt Q8N6M0) | -0.521 (inactive)
EIF3F (UniProt O00303) | 0.0551 (inactive)
USP36 (UniProt Q9P275) | -0.0333 (inactive)
USP16 (UniProt Q9Y5T5) | -0.326 (inactive)
UCHL5 (UniProt Q9Y5K5) | -0.349 (inactive)
OTUD7B (UniProt Q6GQQ9) | -3.03 (active)
USP14 (UniProt P54578) | -0.17 (inactive)
USP7 (UniProt Q93009) | -0.618 (inactive)
USP34 (UniProt Q70CQ2) | -0.0396 (inactive)
OTUB1 (UniProt Q96FW1) | -0.129 (inactive)
USP9X (UniProt Q93008) | -0.284 (inactive)
COPS5 (UniProt Q92905) | 0.152 (inactive)
USP10 (UniProt Q14694) | -0.136 (inactive)
USP46 (UniProt P62068) | -0.641 (inactive)
YOD1 (UniProt Q5VVQ6) | -0.416 (inactive)
BAP1 (UniProt Q92560) | -1.16 (active)
UniProt P51784 | -0.403 (inactive)
USP25 (UniProt Q9UHP3) | -0.711 (inactive)
UniProt Q9UGI0 | -1.16 (active)

Each target was assayed with ClCC(=O)N1CCc2scc(Br)c2C1 in the same assay as above. Settings: compound concentration: 50uM; treatment time: 3 h.
Procedure, shortened: as §1

Target | log2 ratio of Biotin-Ahx-Ub-VS probe labelling
USP54 (UniProt Q70EL1) | -0.124 (inactive)
UniProt Q5T2D3 | -0.0373 (inactive)
USP28 (UniProt Q96RU2) | -0.468 (inactive)
UniProt Q70EL2 | -0.413 (inactive)
USP22 (UniProt Q9UPT9) | -0.0943 (inactive)
OTUD6B (UniProt Q8N6M0) | -0.125 (inactive)
EIF3F (UniProt O00303) | -0.352 (inactive)
USP36 (UniProt Q9P275) | 0.0162 (inactive)
USP16 (UniProt Q9Y5T5) | -0.507 (inactive)
UCHL5 (UniProt Q9Y5K5) | -0.0669 (inactive)
OTUD7B (UniProt Q6GQQ9) | -0.654 (inactive)
USP14 (UniProt P54578) | -0.438 (inactive)
USP7 (UniProt Q93009) | -0.698 (inactive)
USP34 (UniProt Q70CQ2) | 0.689 (inactive)
OTUB1 (UniProt Q96FW1) | 0.0181 (inactive)
USP9X (UniProt Q93008) | -0.229 (inactive)
COPS5 (UniProt Q92905) | -0.23 (inactive)
USP10 (UniProt Q14694) | -0.066 (inactive)
USP46 (UniProt P62068) | -0.291 (inactive)
YOD1 (UniProt Q5VVQ6) | 0.039 (inactive)
BAP1 (UniProt Q92560) | -0.426 (inactive)
UniProt P51784 | -0.0183 (inactive)
USP25 (UniProt Q9UHP3) | 0.621 (inactive)
UniProt Q9UGI0 | -0.277 (inactive)
